hgDAF-12 ag – hgDAF-12 agonism, primary luciferase screen | HEK293 GAL4-hgDAF12 UAS-luciferase reporter, agonist luminescence; normalized to butyrate control | activation, % at 6.8 µM | 370,000 compounds, 1.8% hits | AID 687014;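 active = activation above a cutoff set at the mean of all screened compounds plus 3 SD, cut at about 10% in these data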;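 note: 0% = DMSO wells and 100% = sodium butyrate wells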
DAX1 inh-1 – DAX1 (NR0B1) inhibition, primary screen; HEK293T StAR-luciferase reporter, SF-1/DAX-1 repression relief; AID 652010; inhibition, % at 6.8 µM; 370,000 compounds, 1.1% hits;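 active = inhibition above the mean over all tested compounds plus 3 SD, cut at about 3.6% in these data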;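 note: 0% = DAX-1 cells with DMSO and 100% = cells lacking DAX-1 with DMSO; higher inhibition means more luminescence from relief of DAX-1 repression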
hcDAF-12 act – H. contortus DAF-12 activation, primary screen; HEK293 hcDAF-12 lit1-tk-luc reporter, luminescence; 0% DMSO, 100% Δ7-dafachronic acid; activation, % at 6.8 µM; 370,000 compounds, 1.4% hits; AID 652067;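 active = activation above the mean of all tested compounds plus 3 SD, cut at about 5.5% in these data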;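 note: 100% = response to 3 µM Δ7-dafachronic acid high control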
ssDAF12 agonist – activates DAF-12 receptor from parasite S. stercoralis. HEK293 ssDAF-12/GRIP1 lit1-tk-luc reporter, luminescence; % of 3 µM dafachronic acid response. activation, % at 6.8 µM. 370,000 compounds, 1% hits. AID 652126;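 active = activation above the mean over all tested compounds plus 3 SD, cut at about 0.9% in these data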;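 note: 0% = DMSO-only wells and 100% = 3 µM delta7-dafachronic acid wells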
DAX1 inh-2 – inhibitors of human orphan nuclear receptor DAX1 (NR0B1). HEK293 Gal4-DAX1 luciferase reporter, luminescence. inhibition, % at 6.75 µM. 340,000 compounds, 0.99% hits. AID 504766;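 active = inhibition above the mean over all tested compounds plus 3 SD, cut at about 4.2% in these data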;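 note: 0% = DAX1-transfected cells with DMSO and 100% = empty-vector control cells with DMSO; inhibition shows as a rise in luminescence from relieved DAX1 repression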
LXR ag – LXR-beta agonism as hcDAF-12 counter-screen; shares compounds with hcDAF-12 act; HEK293 Gal4-LXR tk-luc reporter, luminescence, 24 h; normalized: DMSO 0%, positive control 100%; activation, % at 6.8 µM; 3,400 tested, under 10 active; AID 743027;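 active = mean percent activation of the reporter above a cutoff set as the average over tested compounds plus their standard deviation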
Target sequence (P55055 whole entry, looked up, the tested form may be a part): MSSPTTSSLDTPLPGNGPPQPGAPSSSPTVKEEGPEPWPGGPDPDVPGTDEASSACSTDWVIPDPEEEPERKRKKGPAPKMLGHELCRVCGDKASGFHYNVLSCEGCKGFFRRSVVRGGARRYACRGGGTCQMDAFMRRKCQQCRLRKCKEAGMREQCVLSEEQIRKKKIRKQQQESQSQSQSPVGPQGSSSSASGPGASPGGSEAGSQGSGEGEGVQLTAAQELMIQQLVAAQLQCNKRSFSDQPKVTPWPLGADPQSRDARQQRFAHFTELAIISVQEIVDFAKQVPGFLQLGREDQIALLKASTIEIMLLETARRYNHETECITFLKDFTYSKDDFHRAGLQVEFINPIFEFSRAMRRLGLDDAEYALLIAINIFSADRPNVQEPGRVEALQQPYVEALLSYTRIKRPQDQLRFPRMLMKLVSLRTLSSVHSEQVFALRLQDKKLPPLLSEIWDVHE
hcDAF12 conf – confirmation of H. contortus DAF-12 agonists | HEK293 hcDAF-12 lit1-tk-luc reporter, luminescence; % of Δ7-dafachronic acid response | activation, % at 6.8 µM | 3,400 compounds, 61% hits | shares compounds with hcDAF-12 act | AID 743032;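 active = mean activation across triplicate tests above the threshold derived from the earlier primary screen, cut at about 5.5% in these data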;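 note: 0% = DMSO only wells and 100% = 3 µM Δ7-dafachronic acid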
An asterisk follows results filed as active; x = no result given. Shown are actives, neighbours in structure and some others; about 4.1% of the full set was active somewhere.

SMILES	hgDAF-12 ag	DAX1 inh-1	hcDAF-12 act	ssDAF12 agonist	DAX1 inh-2	LXR ag	hcDAF12 conf
Cn1cc(-c2cccc3[nH]cc(-c4ccccc4)c23)c2ccccc21	-1	0	3	1	x	x	x
CCC1CCCCN1C(=O)CSc1nc(N)c(NC(=O)c2ccc(OC)c(OC)c2)c(=O)[nH]1 (stereo unspecified)	-1	0	1	-1	0	x	x
O=C(c1cc(C(=O)N2CCCC2)cc([N+](=O)[O-])c1)N1CCCC1	-2	0	1	-1	-1	x	x
COC(=O)c1sc(NC(=O)COc2ccccc2OC)nc1C	0	0	0	-2	0	x	x
COCc1c(C(=O)Nc2nc(C)cs2)oc2ccccc12	3	0	6.8*	0	-2	0	5.7*
Cc1sc2c(c1C)CN(C(C)(C)C)CN2C(=O)c1ccccc1	9	1	6.8*	1	1	0	6.4*
Cc1ccsc1/C=N/NC(=O)c1ccccn1	10	3	10*	0	0	1	3
COc1ccccc1Cc1c(-c2ccc(OC)c(OC)c2)nc2ccc(Br)cn12	7	0	1	0	x	x	x
COc1cccc(N2CCc3c(C)nc4ccc(Cl)cc4c32)c1	-2	0	-1	-2	-1	x	x
N#Cc1ccsc1NC(=O)CSc1nnnn1-c1ccc(O)cc1	5	0	7.4*	0	1	0	5
CSc1nc(=S)n(Cc2ccccc2)c(C)c1C(C)=O	0	1	9.1*	-1	0	0	1
CC(=O)N1CCN(c2ccc(N3CCN(Cc4ccccc4)[C@H](C)C3)c(C)c2)[C@@H](C)C1	-1	2	1	-1	x	x	x
CC(=O)c1sc(NC(=O)C2COc3ccccc3O2)nc1C (stereo unspecified)	4	3	0	0	-2	x	x
CN=c1sc2c(n1C)C(=O)c1ccccc1C2=O	-2	-2	1	-1	1	x	x
CN1CCN(C(=O)Nc2ccccc2CC[N+](=O)[O-])CC1	-1	1	13*	0	0	0	4
Cc1ccc(-n2c3c(cc(C(=O)NC4CCSC4=O)c2=O)C(=O)CC(C)(C)C3)cc1 (stereo unspecified)	0	0	6.9*	-1	0	0	-1
CC[C@@H](CCCc1ccccc1OC)CCS(=O)(=O)C(C)(C)C	1	-1	-1	-2	x	x	x
c1ccc2nc(-c3nc4ccccc4o3)ccc2c1	4	1	13*	0	-3	2	23*
CCOc1ccc(NC(=S)NNc2ccnc3cc(Cl)ccc23)cc1	0	1	7.9*	-2	1	-1	-2
CN1Cc2nnn(CC3CCCCC3)c2-c2ccccc2S1(=O)=O	-3	0	-3	-1	x	x	x
CC(C)CC1c2[nH]c3ccccc3c2CCN1C(=O)c1cnccn1 (stereo unspecified)	5	1	9.6*	0.9*	x	1	12*
Cc1csc(N/N=C/c2ccccc2F)n1	10	1	7.2*	1	3	1	10*
CC(C)CNC(=O)c1cc(-c2ccc3c(c2)OCO3)on1	9	3	3	0	3	x	x
Nc1ccccc1Sc1c[nH]c2ccccc12	5	0	6.8*	0	1	0	4
Cc1cccc(NC(=S)NNC(=O)c2ccco2)c1	2	0	-1	-2	1	x	x
O=[N+]([O-])c1ccccc1CSc1nc2ccccc2o1	6	1	6.7*	0	-1	0	3
Cc1cc(C)n2nc(Nc3ccccc3)cc2n1	2	1	7.2*	0	1	0	11*

Screening results deposited in PubChem BioAssay by The Scripps Research Institute Molecular Screening Center.
